From PubChem BioAssay (NCI)
“And” between values parts separate entries of the source, which are not always exact repeats. Equal values may be shown once. Compounds without any hit were thinned out: in the full panel of roughly 79,000, 15% have a hit. The source holds several records for some structures; these can differ, active in one and inactive in another. The source made the active and inactive calls. Cut-off read from the data, not from the text of the source: active = growth inhibition above about 70%; inactive = the rest.

Key:
[1] = NCI Yeast Anticancer Drug Screen. Data for the rad14 strain (AID 159);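 note: 0% = growth of vehicle-treated control cultures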; details: S. cerevisiae rad14 strain growth inhibition, stronger effect = higher value
How it was run: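 Yeast cells carrying a defined DNA-repair defect were exposed to compounds, and growth inhibition was calculated relative to vehicle-treated control cultures.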

[2] = NCI Yeast Anticancer Drug Screen. Data for the sgs1 mgt1 strain (AID 161);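 note: 0% = growth of cultures given vehicle only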; details: S. cerevisiae sgs1 mgt1 strain, stronger effect = higher value
How it was run: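 Read-out: growth inhibition vs vehicle controls. Cells: mutant yeast strain deficient in DNA damage repair.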

[3] = NCI Yeast Anticancer Drug Screen. Data for the CLN2oe strain (AID 163);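 note: 0% = growth of vehicle-only control cultures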; details: S. cerevisiae CLN2oe strain, stronger effect = higher value
How it was run: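 Growth of a genetically modified yeast strain is measured after compound exposure and compared with cultures given vehicle alone.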

[4] = NCI Yeast Anticancer Drug Screen. Data for the cln2 rad14 strain (AID 165);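 note: 0% = growth equal to vehicle treated cultures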; details: S. cerevisiae cln2 rad14 strain, stronger effect = higher value
How it was run: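 Compounds are applied to the cln2 rad14 yeast strain, and growth is then compared with that of vehicle-treated cultures to give inhibition.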

[5] = NCI Yeast Anticancer Drug Screen. Data for the bub3 strain (AID 167); details: S. cerevisiae bub3 mutant strain, stronger effect = higher value
How it was run: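 Compounds were applied to a genetically altered yeast strain carrying a cell-cycle control defect. Growth inhibition was scored against vehicle-treated controls.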

[6] = NCI Yeast Anticancer Drug Screen. Data for the wt2 strain (AID 169);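 note: 0% = growth of vehicle-treated yeast cultures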; details: S. cerevisiae wt2 strain growth inhibition, stronger effect = higher value
How it was run: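 This strain belongs to a panel of yeast strains with defined genetic alterations in DNA damage repair or cell cycle control. Compounds are applied, and growth inhibition is measured against vehicle-treated cultures.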

[7] = NCI Yeast Anticancer Drug Screen. Data for the mlh1 strain (AID 171);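 note: 0% = growth of vehicle-treated control cultures of the same strain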; details: S. cerevisiae mlh1 strain growth inhibition, stronger effect = higher value
How it was run: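 Growth of the mutant yeast strain after compound exposure, expressed as inhibition relative to vehicle-only controls.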

[8] = NCI Yeast Anticancer Drug Screen. Data for the sgs1 strain (AID 173);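 note: 0% = growth of vehicle-only control cultures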; details: S. cerevisiae sgs1 mutant, stronger effect = higher value
How it was run: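 Growth of a yeast strain bearing a defined genetic alteration is measured after compound treatment. Inhibition is expressed relative to vehicle-only controls.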

[9] = NCI Yeast Anticancer Drug Screen. Data for the mlh1 rad18 strain (AID 175); details: S. cerevisiae mlh1 rad18 strain growth inhibition, stronger effect = higher value
How it was run: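 Read-out is yeast growth inhibition, calculated against vehicle-only controls. The compound was applied to a strain engineered with DNA damage repair alterations.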

[10] = NCI Yeast Anticancer Drug Screen. Data for the rad18 strain (AID 177); details: S. cerevisiae rad18 mutant growth inhibition, stronger effect = higher value
How it was run: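 Growth of the mutant yeast strain after compound exposure, normalised to vehicle-only cultures.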

[11] = NCI Yeast Anticancer Drug Screen. Data for the wt1 strain (AID 149);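 note: 0% = growth of vehicle-treated wt1 cultures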; details: S. cerevisiae wt1 strain (SPY 50644) growth inhibition, stronger effect = higher value
How it was run: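 Yeast wt1 strain exposed to compounds; growth inhibition measured relative to vehicle-treated controls.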

[12] = NCI Yeast Anticancer Drug Screen. Data for the rad50EPP+ strain (AID 151);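 note: 0% = growth of vehicle-treated control cultures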; details: S. cerevisiae rad50 mutant strain, stronger effect = higher value
How it was run: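 Compounds were applied to the rad50EPP+ yeast strain, which bears a defined DNA repair alteration, and growth inhibition was determined relative to vehicle-treated cultures.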

[13] = NCI Yeast Anticancer Drug Screen. Data for the rad50 strain (AID 155);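 note: 0% = growth of vehicle-only cultures of the same strain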; details: S. cerevisiae rad50 strain growth inhibition, stronger effect = higher value
How it was run: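 Yeast carrying a defined DNA repair defect were exposed to test compounds, and growth was compared with vehicle-treated controls to give percent inhibition.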

[14] = NCI Yeast Anticancer Drug Screen. Data for the mec2-1 strain (AID 157); details: S. cerevisiae mec2-1 strain, stronger effect = higher value
How it was run: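 Strain: mec2-1 (DNA repair/cell cycle alteration). Compound exposure, then growth measured; inhibition expressed relative to vehicle.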

[15] = at 5.0 µM (retest, dose inferred, filed as 0.5)
[16] = at 50.0 µM (retest, dose inferred, filed as 5.0)

Measured: growth inhibition

Cc1nc2ccc(Br)cc2c(=O)n1-c1ccc(NC2OCC(O)C(O)C2O)cc1 (centres undefined)
73.2% (active) and -5.1% (inactive): [5]; at 50.0 µM
active: [1]; at 100.0 µM 79% | [5]; at 100.0 µM 90% | [6]; at 100.0 µM 86% | [7]; at 100.0 µM 90% | [8]; at 100.0 µM 89% | [9]; [16] 79% | [10]; at 100.0 µM 91%
inactive: [2]; [15] -3% | [2]; [16] 34% | [2]; at 50.0 µM 64% and 0.15% | [3]; at 1.2 µM 5% | [3]; at 3.7 µM 11% | [3]; at 11.0 µM 14% | [3]; at 33.0 µM 39% | [3]; at 100.0 µM 48% | [4]; [15] -3% | [4]; [16] 53% | [4]; at 50.0 µM -15.2% and 12.8% | [5]; at 1.2 µM 4% | [5]; at 3.7 µM 8% | [5]; [15] 7% | [5]; at 11.0 µM 17% | [5]; at 33.0 µM 49% | [5]; [16] 60% | [6]; at 1.2 µM 1% | [6]; at 3.7 µM 4% | [6]; at 11.0 µM 14% | [6]; at 33.0 µM 43% | [7]; at 1.2 µM 9% | [7]; at 3.7 µM 9% | [7]; at 11.0 µM 19% | [7]; at 33.0 µM 52% | [8]; at 1.2 µM 6% | [8]; at 3.7 µM 12% | [8]; at 11.0 µM 25% | [8]; at 33.0 µM 61% | [9]; [15] -38% | [9]; at 50.0 µM 62.4% and 13.8% | [10]; at 1.2 µM 4% | [10]; at 3.7 µM 6% | [10]; at 11.0 µM 18% | [10]; at 33.0 µM 55%

O=[N+]([O-])c1ccc2nnnn2c1
inactive: [11]; at 1.2 µM 1% | [11]; at 3.7 µM 2% | [11]; at 11.0 µM 7% | [11]; at 33.0 µM 11% | [11]; at 100.0 µM 19% | [12]; at 1.2 µM -2% | [12]; at 3.7 µM -1% | [12]; at 11.0 µM 15% | [12]; at 33.0 µM 50% | [13]; at 1.2 µM -3% | [13]; at 3.7 µM -1% | [13]; [15] 10% | [13]; at 11.0 µM 3% | [13]; at 33.0 µM 10% | [13]; at 100.0 µM 21% | [14]; at 1.2 µM -1% | [14]; at 3.7 µM 2% | [14]; [15] 3% | [14]; at 11.0 µM 4% | [14]; at 33.0 µM 12% | [14]; [16] 23% | [14]; at 50.0 µM 43.9% | [14]; at 100.0 µM 43% | [1]; at 1.2 µM -1% | [1]; at 3.7 µM 0% | [1]; at 11.0 µM 5% | [1]; at 33.0 µM 10% | [1]; at 100.0 µM 30% | [2]; [15] 29% | [2]; at 50.0 µM 60.8% | [3]; at 1.2 µM -5% | [3]; at 3.7 µM 1% | [3]; at 11.0 µM -1% | [3]; at 33.0 µM -7% | [3]; at 100.0 µM 1% | [4]; [15] 2% | [4]; [16] 28% | [4]; at 50.0 µM 29.9% | [5]; at 1.2 µM -3% | [5]; at 3.7 µM -1% | [5]; [15] 21% | [5]; at 11.0 µM 1% | [5]; at 33.0 µM 3% | [5]; at 50.0 µM 34% | [5]; at 100.0 µM 21% | [6]; at 1.2 µM 0% | [6]; at 3.7 µM 1% | [6]; at 11.0 µM 7% | [6]; at 33.0 µM 14% | [6]; at 100.0 µM 25% | [7]; at 1.2 µM 0% | [7]; at 3.7 µM 1% | [7]; at 11.0 µM 4% | [7]; at 33.0 µM 14% | [7]; at 100.0 µM 34% | [8]; at 1.2 µM 1% | [8]; at 3.7 µM 7% | [8]; at 11.0 µM 15% | [8]; at 33.0 µM 30% | [9]; at 50.0 µM 61.8% | [10]; at 1.2 µM 1% | [10]; at 3.7 µM 2% | [10]; at 11.0 µM -2% | [10]; at 33.0 µM 25% | [10]; at 100.0 µM 55%
active: [12]; at 100.0 µM 79% | [13]; [16] 71% | [13]; at 50.0 µM 75.8% | [2]; [16] 86% | [5]; [16] 78% | [8]; at 100.0 µM 72% | [9]; [15] 78% | [9]; [16] 93%

CNc1ccc2[nH]c3ccccc3c2c1
active: [13]; at 50.0 µM 90% | [1]; at 100.0 µM 80% | [2]; at 50.0 µM 80.9% | [8]; at 100.0 µM 83% | [9]; [16] 77% | [9]; at 50.0 µM 82.7% | [10]; at 100.0 µM 85%
inactive: [11]; at 1.2 µM 0% | [11]; at 3.7 µM 0% | [11]; at 11.0 µM 1% | [11]; at 33.0 µM -4% | [11]; at 100.0 µM 28% | [12]; at 1.2 µM 1% | [12]; at 3.7 µM -2% | [12]; at 11.0 µM -4% | [12]; at 33.0 µM 26% | [12]; at 100.0 µM 65% | [13]; at 1.2 µM -1% | [13]; at 3.7 µM -2% | [13]; [15] 7% | [13]; at 11.0 µM -2% | [13]; at 33.0 µM 1% | [13]; [16] 25% | [13]; at 100.0 µM 58% | [14]; at 1.2 µM -1% | [14]; at 3.7 µM 1% | [14]; [15] -1% | [14]; at 11.0 µM 0% | [14]; at 33.0 µM 1% | [14]; [16] -5% | [14]; at 50.0 µM 62.9% | [14]; at 100.0 µM 59% | [1]; at 1.2 µM -3% | [1]; at 3.7 µM -5% | [1]; at 11.0 µM -3% | [1]; at 33.0 µM 4% | [2]; [15] -11% | [2]; [16] 13% | [3]; at 1.2 µM -6% | [3]; at 3.7 µM -7% | [3]; at 11.0 µM 0% | [3]; at 33.0 µM -5% | [3]; at 100.0 µM 52% | [4]; [15] -14% | [4]; [16] 20% | [4]; at 50.0 µM 15.2% | [5]; at 1.2 µM -4% | [5]; at 3.7 µM -7% | [5]; [15] -11% | [5]; at 11.0 µM -8% | [5]; at 33.0 µM -10% | [5]; [16] -4% | [5]; at 50.0 µM 66.6% | [5]; at 100.0 µM 54% | [6]; at 1.2 µM -1% | [6]; at 3.7 µM -1% | [6]; at 11.0 µM 3% | [6]; at 33.0 µM 5% | [6]; at 100.0 µM 59% | [7]; at 1.2 µM 3% | [7]; at 3.7 µM 1% | [7]; at 11.0 µM 0% | [7]; at 33.0 µM 1% | [7]; at 100.0 µM 65% | [8]; at 1.2 µM 0% | [8]; at 3.7 µM 4% | [8]; at 11.0 µM 3% | [8]; at 33.0 µM 11% | [9]; [15] -20% | [10]; at 1.2 µM 2% | [10]; at 3.7 µM 0% | [10]; at 11.0 µM -11% | [10]; at 33.0 µM 18%
